PI5P4K alpha inh = blocks human PI5P4K alpha kinase activity. 330,000 compounds, 1.2% hits. PI5P4Kalpha enzyme, ADP-Glo luminescence, 60 min; active compounds read low. max response, %. P48426; active = max response of -50% or lower; inconclusive = between -30% and -50%; inactive = -30% or higher; also: value at the top dose of about 77 µM; % is scaled to controls: 0 for no effect and ±100 for the full control effect
Target sequence (P48426 whole entry, looked up): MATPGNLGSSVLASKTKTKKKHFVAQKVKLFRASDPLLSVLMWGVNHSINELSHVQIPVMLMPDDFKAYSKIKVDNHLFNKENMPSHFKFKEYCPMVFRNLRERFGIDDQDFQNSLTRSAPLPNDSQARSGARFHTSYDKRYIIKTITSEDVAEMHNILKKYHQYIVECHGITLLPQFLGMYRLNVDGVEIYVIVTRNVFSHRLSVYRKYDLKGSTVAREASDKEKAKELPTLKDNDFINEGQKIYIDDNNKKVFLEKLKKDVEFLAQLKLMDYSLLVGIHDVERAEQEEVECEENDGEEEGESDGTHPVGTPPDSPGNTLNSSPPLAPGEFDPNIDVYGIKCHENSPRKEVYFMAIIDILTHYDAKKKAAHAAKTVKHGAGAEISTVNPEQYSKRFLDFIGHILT
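Single end-point luminescence (ADP-Glo) quantified ADP from PI5P4Kalpha turnover; ATP 5 microM final, 1 h at RT, 0.1% CHAPS and 0.28 mM EGTA in HEPES pH 7.4.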
Pol kappa inh-1 = blocks human DNA polymerase kappa activity. purified Pol kappa, fluorescent DNA synthesis assay, 10 min. AID 588579. Q9UBT6. Potency, µM (doses to about 107 µM), for the others: at the top dose activity, negative = inhibition, actives largely listed as inhibitors. 400,000 compounds, 0.53% hits; also: potency is read from the fitted curve at half-maximal effect; % is scaled to controls: 0 for no effect and ±100 for the full control effect
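Fluorescent qHTS in 1536-well format: enzyme (10 nM) and compound sat 15 min at room temperature before 50 nM substrate (final) was added. Signal taken at 0 and 10 min; no-enzyme buffer wells were negative controls.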
POLB inh = blocks human DNA polymerase beta activity; Potency, µM (top dose mostly 114 µM), inactives show top-dose activity change, negative = inhibition, most hits filed as inhibitors; P06746; 340,000 compounds, 1.3% hits; Pol beta primer extension/strand displacement, fluorescence kinetic; also: potency is read from the fitted curve at half-maximal effect; % is scaled to controls: 0 for no effect and ±100 for the full control effect
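Values derive from four-parameter Hill fits of normalized kinetic data: reads at 0 and 10 min following addition of 50 nM substrate to 10 nM Pol beta preincubated 15 min with compound.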
WRN helicase inh-1 = WRN helicase (human) inhibition | Q14191 | WRN helicase unwinding, fluorescent forked duplex, kinetic | Potency, µM (series often up to 114 µM), for the others: at the top dose activity change, negative = inhibition, actives largely listed as inhibitors | 360,000 compounds, 0.46% hits | AID 651768; also: potency is read from the fitted curve at half-maximal effect; % is scaled to controls: 0 for no effect and ±100 for the full control effect; nearly all actives have a fitted effect of over 55% in size
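Enzyme (20 nM final) and test compound sit together 15 min at room temperature before substrate addition. Substrate is a single-forked duplex oligonucleotide (100 nM) labelled with fluorophore and quencher, with 2 mM ATP; helicase unwinding raises red fluorescence, read kinetically.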
Pol eta inh-1 = inhibitors of human DNA polymerase eta; recombinant Pol eta, fluorescent DNA replication assay; 390,000 compounds, 1.2% hits; AID 588591; Potency, µM (top dose mostly 114 µM), inactives show at the highest dose activity change, negative = inhibition, most hits filed as inhibitors; also: potency is read from the fitted curve at half-maximal effect; % is scaled to controls: 0 for no effect and ±100 for the full control effect
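Fluorescent replication assay: 50 nM final substrate added after a 15 min room-temperature compound preincubation with 10 nM enzyme. Signal taken at 0 min and again at 10 min.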
POLI inh = DNA polymerase iota (human) inhibition | Pol iota fluorescent replication assay, 10 min | Potency, µM (series often up to 115 µM), inactives show top-dose activity, negative = inhibition, actives largely listed as inhibitors | 390,000 compounds, 1% hits | AID 588590; also: potency is read from the fitted curve at half-maximal effect
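Fluorescent replication assay read twice, at 0 min and 10 min after adding 50 nM (final) substrate. Enzyme (10 nM) and compounds were first incubated 15 min at room temperature; enzyme-free buffer wells were negative controls.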
PGK validate = blocks T. brucei phosphoglycerate kinase; shares compounds with Pol kappa inh-1; TbPGK coupled GAPDH assay, Kinase-Glo luminescence; Potency, µM (titrated, usually from 57.5 µM), inactives show at the top dose activity change, negative = inhibition, actives largely listed as inhibitors; 500 compounds, 79% hits; AID 686980; also: potency is read from the fitted curve at half-maximal effect; % is scaled to controls: 0 for no effect and ±100 for the full control effect; nearly all actives have a fitted effect of over 65% in size
Pol iota confirm = Confirm cherry-picked inhibitors of human polymerase iota; Potency, µM, hits mostly inhibitors; 1,500 compounds, 77% hits; shares compounds with Pol kappa inh-1; AID 720496; Pol iota primer extension, TAMRA/BHQ fluorescence; also: potency is read from the fitted curve at half-maximal effect
GALK inh confirm = confirmation of human galactokinase (GALK) inhibitors | shares compounds with Pol eta inh-1 | purified GALK, Kinase-Glo ATP depletion luminescence | Potency, µM (top dose mostly 115 µM), for the others: at the top dose activity, negative = inhibition, hits mostly inhibitors | 150 compounds, 70% hits | AID 2015
GALK redox cs = counter-screen for GALK inhibitors: redox cycling H2O2 generation; Potency, µM (highest dose often 115 µM), for the others: top-dose activity change, negative = H2O2 signal, hits mostly inhibitors; Phenol red-HRP H2O2 redox cycling, absorbance 600 nm; 150 compounds, 40% hits; AID 2035; shares compounds with Pol eta inh-1
HEK293 viability = HEK-293 cytotoxicity, GALK inhibitor secondary; Potency, µM (doses to about 46.1 µM), inactives show at the highest dose activity change, negative = cytotoxicity, usual class: inhibitors; 170 compounds, 10% hits; AID 2547; HEK-293 viability, ATP luminescence (CellTiter-Glo), 24/48 h; shares compounds with Pol eta inh-1; also: potency is read from the fitted curve at half-maximal effect; % is scaled to controls: 0 for no effect and ±100 for the full control effect
Pol kappa inh-2 = Pol kappa (human) inhibition, cherry-pick confirmation | shares compounds with Pol eta inh-1 | purified Pol-kappa, fluorescent strand-displacement substrate | Potency, µM, hits mostly inhibitors | 920 compounds, 76% hits; also: potency is read from the fitted curve at half-maximal effect
Pol eta inh-2 = Pol eta (human) inhibition, cherry-pick confirmation; shares compounds with Pol eta inh-1; Pol eta primer extension, TAMRA/BHQ fluorescence, 10 min; Potency, µM, hits mostly inhibitors; 2,600 compounds, 64% hits; also: potency is read from the fitted curve at half-maximal effect
WRN helicase inh-2 = WRN helicase inhibition, cherry-pick retest. shares compounds with WRN helicase inh-1. WRN helicase DNA unwinding, fluorescence kinetic. Potency, µM (highest dose often 57.1 µM), for inactives: at the top dose activity, negative = inhibition, hits mostly inhibitors. 610 compounds, 63% hits. AID 720497; also: potency is read from the fitted curve at half-maximal effect; nearly all actives have a fitted effect of over 65% in size
TO DNA binding = DNA binding via thiazole orange displacement. shares compounds with WRN helicase inh-1. thiazole orange DNA binding displacement, fluorescence. Potency, µM (highest dose often 57.1 µM), for the others: at the highest dose activity change, negative = inhibition, actives largely listed as inhibitors. 610 compounds, 10% hits;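 also: drop in dye fluorescence marks compound binding to DNA; potency is read from the fitted curve at half-maximal effect; % is scaled to controls: 0 for no effect and ±100 for the full control effect; nearly all actives have a fitted effect of over 60% in size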
BLM helicase inh = BLM helicase inhibition, WRN selectivity check; shares compounds with WRN helicase inh-1; Recombinant BLM helicase DNA unwinding, red fluorescence; Potency, µM (titrated, usually from 57.1 µM), for the others: at the top dose activity change, negative = inhibition, actives largely listed as inhibitors; 610 compounds, 60% hits; also: potency is read from the fitted curve at half-maximal effect; nearly all actives have a fitted effect of over 60% in size
* hit, by the source's call; ? = inconclusive; . = no result given; [ ] = remark or other dose. The list is not random: actives were taken first. Their share in the collection is about 2.8%. Unless noted, calls follow the shape of the dose curve; as a rule, active = well fitted curve in the direction sought with a large enough effect; inconclusive = small, poorly fitted or top-dose-only effect, or another doubt; inactive = no such curve, though single readings can be large; an effect the other way counts as inactive or inconclusive.

SMILES	PI5P4K alpha inh	Pol kappa inh-1	POLB inh	WRN helicase inh-1	Pol eta inh-1	POLI inh	PGK validate	Pol iota confirm	Pol eta inh-2	WRN helicase inh-2	TO DNA binding	BLM helicase inh	others
CCOc1ccc(NC(=O)CSc2oc(-c3ccccc3)nc2S(=O)(=O)c2ccc(Cl)cc2)cc1	.	0%	?	.	-8%	-5%	.	.	.	.	.	.
COc1cccc2c1C(=O)c1c(O)c3c(c(O)c1C2=O)CC(O)(C(C)=NO)CC3OC1CC(N)C(O)C(C)O1 (stereo not given)	1	?	.	2.7µM*	18µM*	79µM*	.	21*	43*	22µM*	163%	22µM*
CC(C)C[C@H](NC(=O)CNC(=O)[C@H](CCC(N)=O)NC(=O)[C@H](Cc1ccc(O)cc1)NC(=O)[C@@H](NC(=O)[C@H](Cc1ccc(O)cc1)NC(=O)CNC(=O)[C@@H](N)CCCN=C(N)N)C(C)C)C(=O)O	.	-4%[60.1 µM]	.	.	.	.	.	.	.	.	.	.
CCOC(=O)C(SP(=S)(OC)OC)c1ccccc1 (stereo not given)	.	-16%[60.1 µM]	.	.	.	.	.	.	.	.	.	.
CCCCN1C(=O)/C(=C/C=C/c2ccco2)C(=O)NC1=S	-85*	18µM*	3.5µM*	2.7µM*	3.5µM*	28µM*	13µM*	24*	17*	12µM*	83%	6.8µM*
COc1ccc(CN2C(=O)NC(=O)/C(=C/c3ccoc3)C2=O)cc1	-71*	20µM*	10µM*	40µM*	20µM*	10µM*	4.6µM*	19*	27*	7.6µM*	-3%	2.4µM*
N/C(=N\N=C/c1ccc(-c2ccc(O)c(C(=O)O)c2)o1)N[N+](=O)[O-]	.	8.9µM*	3.5µM*	25µM*	4.5µM*	3.5µM*	6.5µM*	3*	4.3*	7.6µM*	?	6.8µM*	Pol kappa inh-2=3*
N[C@H]1C[C@H]1c1ccccc1	.	-5%[12 µM]	.	.	.	.	.	.	.	.	.	.
CC1CC2CCC(O2)C(C)C(=O)OC(C)CC2CCC(O2)C(C)C(=O)OC(C)CC2CCC(O2)C(C)C(=O)OC(C)CC2CCC(O2)C(C)C(=O)O1 (stereo not given)	.	0%[60.1 µM]	.	.	.	.	.	.	.	.	.	.
S=C1CN=C(c2ccccc2Cl)c2cc(Cl)ccc2N1	1	-7%	-25%	-9%	-31%	75%	.	.	.	.	.	.
O=C1NC(=O)N(Cc2ccc(F)cc2)C(=O)/C1=C\C=C\c1ccco1	-75*	?	?	35µM*	20µM*	14µM*	.	?	30*	7.6µM*	-12%	4.3µM*
CC(Cc1ccc(O)cc1)NCC(O)c1ccc(O)c(O)c1 (stereo not given)	-59*	.	.	25µM*	4µM*	.	.	15*	12*	14µM*	-6%	6.1µM*	Pol kappa inh-2=3.4*
CC(C)OP(=O)(OC(C)C)C(O)c1cccc([N+](=O)[O-])c1 (stereo not given)	0	-10%	20%	5%	-12%	43%	.	.	.	.	.	.
O=C(Nc1ccc2oc(-c3cccnc3)nc2c1)c1ccc(-c2cccc(Cl)c2)o1	.	-17%	?	.	71µM*	-7%	.	42*	76*	19µM*	14%	6.8µM*
O=c1c(O)c(-c2ccc(O)c(O)c2)oc2cc(O)cc(O)c12	-84*	0.95µM*	0.2µM*	?	0.71µM*	0.56µM*	?	15*	12*	1.2µM*	?	1.1µM*	GALK inh confirm=42µM*;GALK redox cs=-2%;HEK293 viability=?;Pol kappa inh-2=3*
